# Laboratory results: the supplement of paper PMC8728848
# The full list was thinned out, with the strongest signals kept by preference.
# Assays:
# Assay in all cases: glycan array binding signal (z-score within array); higher = stronger binding
# Settings in all cases: glycan notation: IUPAC condensed, linker removed; mutation: N130D
# [1] = target: Fuc(a1-2)Gal(b1-3)[Fuc(a1-4)]GlcNAc
# Outline: (§1)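 Arrays were curated from the Consortium for Functional Glycomics database, 3228 in total, and kept only where the protein sequence was available. Binding is expressed as a within-array Z-score. This score was averaged across arrays of the same protein sequence at different concentrations or buffers and across linkers, and negative values can be read as non-binding.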
# [2] = target: Fuc(a1-2)Gal(b1-4)GlcNAc(b1-2)Man(a1-3)[Fuc(a1-2)Gal(b1-4)GlcNAc(b1-2)Man(a1-6)]Man(b1-4)GlcNAc(b1-4)[Fuc(a1-6)]GlcNAc
# Outline: as §1
# [3] = target: Fuc(a1-2)Gal(b1-4)GlcNAc(b1-3)Gal(b1-4)GlcNAc(b1-3)Gal(b1-4)GlcNAc
# Outline: as §1
# [4] = target: Fuc(a1-2)[Gal(a1-3)]Gal(b1-3)GlcNAc(b1-3)GalNAc
# Outline: as §1
# [5] = target: Fuc(a1-2)[Gal(a1-3)]Gal(b1-4)GlcNAc(b1-3)GalNAc
# Outline: as §1
# [6] = target: Fuc(a1-2)[Gal(a1-3)]Gal(b1-4)[Fuc(a1-3)]GlcNAc(b1-3)GalNAc
# Outline: as §1
# [7] = target: Fuc(a1-2)[GalNAc(a1-3)]Gal(b1-4)GlcNAc(b1-6)GalNAc
# Outline: as §1
# [8] = target: Fuc(a1-3)[Gal(b1-4)]GlcNAc6S
# Outline: as §1
# Fuc(b1-3)GlcNAc = target: Fuc(b1-3)GlcNAc
# Outline: as §1
# [9] = target: Gal(a1-4)Gal(b1-4)GlcNAc(b1-3)Gal(b1-4)Glc
# Outline: as §1
# [10] = target: Gal(b1-3)[Fuc(a1-4)]GlcNAc(b1-3)Gal(b1-4)[Fuc(a1-3)]GlcNAc
# Outline: as §1
# [11] = target: Gal(b1-3)[Fuc(a1-4)]GlcNAc(b1-6)GalNAc
# Outline: as §1
# Gal(b1-4)GlcNAc(b1-2)Man = target: Gal(b1-4)GlcNAc(b1-2)Man
# Outline: as §1
# [12] = target: Gal(b1-4)GlcNAc(b1-2)Man(a1-6)[GlcNAc(b1-2)Man(a1-3)]Man(b1-4)GlcNAc(b1-4)GlcNAc
# Outline: as §1
# [13] = target: Gal(b1-4)GlcNAc(b1-3)Gal(b1-4)GlcNAc(b1-3)Gal(b1-4)GlcNAc(b1-2)Man(a1-3)[Gal(b1-4)GlcNAc(b1-3)Gal(b1-4)GlcNAc(b1-3)Gal(b1-4)GlcNAc(b1-2)Man(a1-6)]Man(b1-4)GlcNAc(b1-4)GlcNAc
# Outline: as §1
# [14] = target: Gal(b1-4)GlcNAc(b1-3)Gal(b1-4)GlcNAc(b1-3)Gal(b1-4)GlcNAc(b1-3)Gal(b1-4)GlcNAc(b1-3)Gal(b1-4)GlcNAc(b1-2)[Gal(b1-4)GlcNAc(b1-3)Gal(b1-4)GlcNAc(b1-3)Gal(b1-4)GlcNAc(b1-3)Gal(b1-4)GlcNAc(b1-3)Gal(b1-4)GlcNAc(b1-6)]Man(a1-6)[Gal(b1-4)GlcNAc(b1-3)Gal(b1-4)GlcNAc(b1-3)Gal(b1-4)GlcNAc(b1-3)Gal(b1-4)GlcNAc(b1-3)Gal(b1-4)GlcNAc(b1-2)Man(a1-3)]Man(b1-4)GlcNAc(b1-4)[Fuc(a1-6)]GlcNAc
# Outline: as §1
# [15] = target: Gal(b1-4)GlcNAc(b1-3)Gal(b1-4)GlcNAc(b1-3)[Gal(b1-4)GlcNAc(b1-3)Gal(b1-4)GlcNAc(b1-6)]GalNAc
# Outline: as §1
# [16] = target: Gal3S(b1-4)[Fuc(a1-3)]GlcNAc
# Outline: as §1
# Gal6S(b1-3)GlcNAc6S = target: Gal6S(b1-3)GlcNAc6S
# Outline: as §1
# [17] = target: GalNAc(a1-3)GalNAc(b1-3)Gal(a1-4)Gal(b1-4)GlcNAc
# Outline: as §1
# GalNAc(b1-3)GlcNAc = target: GalNAc(b1-3)GlcNAc
# Outline: as §1
# GalNAc3S(b1-4)GlcNAc3S = target: GalNAc3S(b1-4)GlcNAc3S
# Outline: as §1
# [18] = target: GlcNAc(a1-4)Gal(b1-4)GlcNAc(b1-3)Gal(b1-4)GlcNAc
# Outline: as §1
# [19] = target: GlcNAc(b1-3)[GlcNAc(b1-4)][GlcNAc(b1-6)]GlcNAc
# Outline: as §1
# [20] = target: Man(a1-2)Man(a1-2)Man(a1-3)Man
# Outline: as §1
# [21] = target: Man(a1-2)Man(a1-6)[Man(a1-3)]Man(a1-6)[Man(a1-2)Man(a1-2)Man(a1-3)]Man
# Outline: as §1
# [22] = target: Neu5Ac(a2-3)Gal(b1-3)GlcNAc(b1-6)GalNAc
# Outline: as §1
# Neu5Ac(a2-3)Gal(b1-4)Glc = target: Neu5Ac(a2-3)Gal(b1-4)Glc
# Outline: as §1
# [23] = target: Neu5Ac(a2-3)Gal(b1-4)GlcNAc(b1-2)Man
# Outline: as §1
# [24] = target: Neu5Ac(a2-3)Gal(b1-4)GlcNAc(b1-2)[Neu5Ac(a2-3)Gal(b1-4)GlcNAc(b1-6)]Man(a1-6)[Neu5Ac(a2-3)Gal(b1-4)GlcNAc(b1-2)Man(a1-3)][GlcNAc(b1-4)]Man(b1-4)GlcNAc(b1-4)GlcNAc
# Outline: as §1
# [25] = target: Neu5Ac(a2-3)Gal(b1-4)GlcNAc(b1-3)Gal(b1-3)GlcNAc
# Outline: as §1
# [26] = target: Neu5Ac(a2-3)Gal(b1-4)GlcNAc(b1-6)GalNAc
# Outline: as §1
# [27] = target: Neu5Ac(a2-3)Gal(b1-4)[Fuc(a1-3)]GlcNAc(b1-3)GalNAc
# Outline: as §1
# [28] = target: Neu5Ac(a2-6)Gal(b1-4)GlcNAc(b1-2)Man(a1-3)[GlcNAc(b1-4)][Neu5Ac(a2-6)Gal(b1-4)GlcNAc(b1-2)Man(a1-6)]Man(b1-4)GlcNAc(b1-4)GlcNAc
# Outline: as §1
# [29] = target: Neu5Ac(a2-6)Gal(b1-4)GlcNAc(b1-2)Man(a1-6)Man(b1-4)GlcNAc(b1-4)GlcNAc
# Outline: as §1
# [30] = target: Neu5Ac(a2-6)Gal(b1-4)GlcNAc(b1-3)Gal(b1-4)GlcNAc(b1-2)Man(a1-3)[Neu5Ac(a2-6)Gal(b1-4)GlcNAc(b1-3)Gal(b1-4)GlcNAc(b1-2)Man(a1-6)]GalNAc
# Outline: as §1
# [31] = target: Neu5Ac(a2-6)Gal(b1-4)GlcNAc(b1-6)GalNAc
# Outline: as §1
# [32] = target: Neu5Ac(a2-6)Gal(b1-4)GlcNAc(b1-6)[Gal(b1-3)]GalNAc
# Outline: as §1
# [33] = target: Neu5Ac(a2-8)Neu5Ac(a2-3)Gal(b1-4)Glc
# Outline: as §1
# [34] = target: Neu5Ac9Ac(a2-3)Gal(b1-4)GlcNAc
# Outline: as §1
binder,measurement,setting,value
Pwp5 DD (Candida glabrata) (protein) MGSSHHHHHHSSGLVPRGSHMASANPVPLTNVCYFPEEYPRQAGFRAITAGLASTILQGSVDELLNYSGLSSLTTQQTTTTTPNFQLPTLPLPTNVYGLTVVPLYLLVQLQGYFVPPVSGQYTFSLENTDDAAIIFFGNPSAFPCGDLSAWPQASADDITVTDGTFPSRTLFLKAGVAYPMRISYYNSLGSGNLAVSFTDPGGTKRTNWNGYIWRYNSCSTCTYT,glycan array binding signal (z-score),[1],0.621
same,glycan array binding signal (z-score),[2],2.89
same,glycan array binding signal (z-score),[3],-1.56
same,glycan array binding signal (z-score),[4],-0.233
same,glycan array binding signal (z-score),[5],0.126
same,glycan array binding signal (z-score),[6],-0.895
same,glycan array binding signal (z-score),[7],-0.759
same,glycan array binding signal (z-score),[8],-0.328
same,glycan array binding signal (z-score),Fuc(b1-3)GlcNAc,-0.571
same,glycan array binding signal (z-score),[9],0.021
same,glycan array binding signal (z-score),[10],-0.574
same,glycan array binding signal (z-score),[11],4.76
same,glycan array binding signal (z-score),Gal(b1-4)GlcNAc(b1-2)Man,-0.513
same,glycan array binding signal (z-score),[12],3.33
same,glycan array binding signal (z-score),[13],3.2
same,glycan array binding signal (z-score),[14],3.61
same,glycan array binding signal (z-score),[15],-0.447
same,glycan array binding signal (z-score),[16],-0.734
same,glycan array binding signal (z-score),Gal6S(b1-3)GlcNAc6S,2.71
same,glycan array binding signal (z-score),[17],1.09
same,glycan array binding signal (z-score),GalNAc(b1-3)GlcNAc,-0.687
same,glycan array binding signal (z-score),GalNAc3S(b1-4)GlcNAc3S,3.21
same,glycan array binding signal (z-score),[18],0.377
same,glycan array binding signal (z-score),[19],-0.559
same,glycan array binding signal (z-score),[20],-0.413
same,glycan array binding signal (z-score),[21],-0.259
same,glycan array binding signal (z-score),[22],0.895
same,glycan array binding signal (z-score),Neu5Ac(a2-3)Gal(b1-4)Glc,-0.436
same,glycan array binding signal (z-score),[23],2.67
same,glycan array binding signal (z-score),[24],11.6
same,glycan array binding signal (z-score),[25],-0.723
same,glycan array binding signal (z-score),[26],0.366
same,glycan array binding signal (z-score),[27],3.63
same,glycan array binding signal (z-score),[28],3.92
same,glycan array binding signal (z-score),[29],0.32
same,glycan array binding signal (z-score),[30],0.149
same,glycan array binding signal (z-score),[31],0.08
same,glycan array binding signal (z-score),[32],-0.062
same,glycan array binding signal (z-score),[33],-0.613
same,glycan array binding signal (z-score),[34],-0.213
